# Screen size: about 5,500 compounds; about 2,000 (36%) were called active. Another 18% or so got no clear call; they are omitted. The list shows a part of the results. Values without a mark were called inactive. Rule as the data show it: active = normalized growth mostly below about 0.91 (no sharp cut-off); inconclusive = no clear call, values can overlap the other calls; inactive = mostly above about 0.92.
# Assay: chemical genetic growth profiling, strain panel (AID 1159580);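 also: tested at 20 µM; growth read once vehicle control cultures reached saturation at 30 °C; 1 = growth at the plate median or of vehicle wells; lower values mean less growth of the strain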
# Conditions: growth OD
# [1] = S. cerevisiae deletion strains, locus YDL101C, strain DUN1, hits give low values
# [2] = S. cerevisiae deletion strains, locus YHR030C, strain SLT2, hits give low values
# [3] = S. cerevisiae deletion strains, locus YHR079C, strain IRE1, hits give low values
# [4] = S. cerevisiae deletion strains, locus YJL095W, strain BCK1, hits give low values
# [5] = S. cerevisiae deletion strains, locus YJR066W, strain TOR1, hits give low values
# [6] = S. cerevisiae deletion strains, locus YLR113W, strain HOG1, hits give low values
# [7] = S. cerevisiae deletion strains, locus YNL183C, strain NPR1, hits give low values
# [8] = S. cerevisiae deletion strains, locus YOR231W, strain MKK1, hits give low values
# [9] = S. cerevisiae deletion strains, locus YPL256C, strain CLN2, hits give low values
smiles,measurement,setting,value
O=[N+]([O-])c1ccc(-c2csc(Nc3ccncc3)n2)cc1,normalized growth,"S. cerevisiae deletion strains, locus YAR019C, strain CDC15, hits give low values",0.995
same,normalized growth,"S. cerevisiae deletion strains, locus YBL105C, strain PKC1, hits give low values",0.978
same,normalized growth,"S. cerevisiae deletion strains, locus YBR135W, strain CKS1, hits give low values",0.982
same,normalized growth,"S. cerevisiae deletion strains, locus YBR136W, strain MEC1, hits give low values",0.996
same,normalized growth,"S. cerevisiae deletion strains, locus YBR160W, strain CDC28, hits give low values",0.989
same,normalized growth,"S. cerevisiae deletion strains, locus YDL017W, strain CDC7, hits give low values",0.99
same,normalized growth,"S. cerevisiae deletion strains, locus YDL028C, strain MPS1, hits give low values",0.998
same,normalized growth,[1],0.99
same,normalized growth,"S. cerevisiae deletion strains, locus YDL108W, strain KIN28, hits give low values",0.979
same,normalized growth,"S. cerevisiae deletion strains, locus YDL132W, strain cdc53, hits give low values",0.982
same,normalized growth,"S. cerevisiae deletion strains, locus YDL214C, strain PRR2, hits give low values",0.941
same,normalized growth,"S. cerevisiae deletion strains, locus YDR052C, strain DBF4, hits give low values",0.992
same,normalized growth,"S. cerevisiae deletion strains, locus YDR054C, strain cdc34, hits give low values",0.977
same,normalized growth,"S. cerevisiae deletion strains, locus YDR226W, strain ADK1, hits give low values",0.985
same,normalized growth,"S. cerevisiae deletion strains, locus YDR477W, strain SNF1, hits give low values",0.992
same,normalized growth,"S. cerevisiae deletion strains, locus YER123W, strain YCK3, hits give low values",0.982
same,normalized growth,"S. cerevisiae deletion strains, locus YER133W, strain GLC7, hits give low values",0.987
same,normalized growth,"S. cerevisiae deletion strains, locus YFL009W, strain cdc4, hits give low values",0.981
same,normalized growth,"S. cerevisiae deletion strains, locus YFL029C, strain CAK1, hits give low values",1.01
same,normalized growth,"S. cerevisiae deletion strains, locus YFR003C, strain YPI1, hits give low values",0.98
same,normalized growth,"S. cerevisiae deletion strains, locus YFR019W, strain FAB1, hits give low values",0.984
same,normalized growth,"S. cerevisiae deletion strains, locus YFR028C, strain CDC14, hits give low values",0.996
same,normalized growth,"S. cerevisiae deletion strains, locus YGR040W, strain KSS1, hits give low values",0.978
same,normalized growth,"S. cerevisiae deletion strains, locus YGR052W, strain FMP48, hits give low values",1.01
same,normalized growth,"S. cerevisiae deletion strains, locus YGR092W, strain DBF2, hits give low values",0.908
same,normalized growth,[2],1
same,normalized growth,[3],1.01
same,normalized growth,"S. cerevisiae deletion strains, locus YHR082C, strain KSP1, hits give low values",1.08
same,normalized growth,"S. cerevisiae deletion strains, locus YHR205W, strain SCH9, hits give low values",0.923
same,normalized growth,"S. cerevisiae deletion strains, locus YIL147C, strain SLN1, hits give low values",0.991
same,normalized growth,[4],1.03
same,normalized growth,"S. cerevisiae deletion strains, locus YJL128C, strain PBS2, hits give low values",0.943
same,normalized growth,"S. cerevisiae deletion strains, locus YJL157C, strain FAR1, hits give low values",0.996
same,normalized growth,"S. cerevisiae deletion strains, locus YJR016C, strain ILV3, hits give low values",0.978
same,normalized growth,"S. cerevisiae deletion strains, locus YJR066W, strain TOR1 (second series), hits give low values",0.991
same,normalized growth,[5],0.968
same,normalized growth,"S. cerevisiae deletion strains, locus YKL048C, strain ELM1, hits give low values",0.976
same,normalized growth,"S. cerevisiae deletion strains, locus YKL067W, strain YNK1, hits give low values",0.941
same,normalized growth,"S. cerevisiae deletion strains, locus YKL101W, strain HSL1, hits give low values",0.98
same,normalized growth,"S. cerevisiae deletion strains, locus YKL193C, strain SDS22, hits give low values",0.988
same,normalized growth,"S. cerevisiae deletion strains, locus YKL203C, strain TOR2, hits give low values",1.07
same,normalized growth,[6],0.981
same,normalized growth,"S. cerevisiae deletion strains, locus YLR133W, strain CKI1, hits give low values",0.976
same,normalized growth,"S. cerevisiae deletion strains, locus YLR403W, strain SFP1, hits give low values",1.01
same,normalized growth,"S. cerevisiae deletion strains, locus YML070W, strain DAK1, hits give low values",0.991
same,normalized growth,"S. cerevisiae deletion strains, locus YMR001C, strain CDC5, hits give low values",0.993
same,normalized growth,"S. cerevisiae deletion strains, locus YMR205C, strain PFK2 (second series), hits give low values",0.973
same,normalized growth,"S. cerevisiae deletion strains, locus YMR277W, strain FCP1, hits give low values",0.989
same,normalized growth,"S. cerevisiae deletion strains, locus YNL006W, strain LST8, hits give low values",0.994
same,normalized growth,"S. cerevisiae deletion strains, locus YNL020C, strain ARK1, hits give low values",0.975
same,normalized growth,"S. cerevisiae deletion strains, locus YNL161W, strain CBK1, hits give low values",0.994
same,normalized growth,[7],1.02
same,normalized growth,"S. cerevisiae deletion strains, locus YNL207W, strain RIO2, hits give low values",0.984
same,normalized growth,"S. cerevisiae deletion strains, locus YNL222W, strain SSU72, hits give low values",0.996
same,normalized growth,"S. cerevisiae deletion strains, locus YNL307C, strain MCK1 (second series), hits give low values",0.976
same,normalized growth,"S. cerevisiae deletion strains, locus YOL078W, strain AVO1, hits give low values",0.986
same,normalized growth,"S. cerevisiae deletion strains, locus YOL136C, strain PFK27, hits give low values",0.979
same,normalized growth,"S. cerevisiae deletion strains, locus YOR061W, strain CKA2, hits give low values",0.957
same,normalized growth,"S. cerevisiae deletion strains, locus YOR119C, strain RIO1, hits give low values",1.01
same,normalized growth,[8],0.97
same,normalized growth,"S. cerevisiae deletion strains, locus YOR329C, strain SCD5, hits give low values",0.992
same,normalized growth,"S. cerevisiae deletion strains, locus YPL031C, strain PHO85, hits give low values",0.98
same,normalized growth,"S. cerevisiae deletion strains, locus YPL153C, strain RAD53, hits give low values",1
same,normalized growth,"S. cerevisiae deletion strains, locus YPL204W, strain HRR25, hits give low values",0.982
same,normalized growth,"S. cerevisiae deletion strains, locus YPL209C, strain IPL1, hits give low values",0.991
same,normalized growth,[9],1.03
same,normalized growth,"S. cerevisiae deletion strains, locus YPR025C, strain CCL1, hits give low values",0.985
same,normalized growth,"S. cerevisiae deletion strains, locus YPR106W, strain ISR1, hits give low values",0.98
same,normalized growth,"S. cerevisiae deletion strains, locus YPR111W, strain DBF20, hits give low values",0.969
same,normalized growth,"S. cerevisiae deletion strains, strain NNK1, hits give low values",0.996
same,normalized growth,"S. cerevisiae deletion strains, strain TSCII, hits give low values",1
O=C1CN=C(c2ccccc2Cl)c2cc([N+](=O)[O-])ccc2N1,normalized growth,[2],0.869
same,normalized growth,[3],0.965
same,normalized growth,[4],0.981
same,normalized growth,[5],0.945
same,normalized growth,[6],0.963
same,normalized growth,[7],0.9
same,normalized growth,[8],0.962
same,normalized growth,[9],0.924
O=[N+]([O-])c1cccc(-c2csc(Nc3ccccc3Cl)n2)c1,normalized growth,"S. cerevisiae deletion strains, locus YAL013W, strain DEP1, hits give low values",0.94
same,normalized growth,"S. cerevisiae deletion strains, locus YBR229C, strain ROT2, hits give low values",0.966
same,normalized growth,[1],0.978
same,normalized growth,"S. cerevisiae deletion strains, locus YDR150W, strain NUM1, hits give low values",0.934
same,normalized growth,"S. cerevisiae deletion strains, locus YEL061C, strain CIN8, hits give low values",0.929
same,normalized growth,"S. cerevisiae deletion strains, locus YGR078C, strain PAC10, hits give low values",0.938
same,normalized growth,"S. cerevisiae deletion strains, locus YGR229C, strain SMI1, hits give low values",0.959
same,normalized growth,[2],0.418 (active)
same,normalized growth,"S. cerevisiae deletion strains, locus YHR087W, strain rtc3, hits give low values",0.955
same,normalized growth,"S. cerevisiae deletion strains, locus YJL187C, strain SWE1, hits give low values",1.01
same,normalized growth,"S. cerevisiae deletion strains, locus YJR043C, strain POL32, hits give low values",0.979
same,normalized growth,"S. cerevisiae deletion strains, locus YJR075W, strain HOC1, hits give low values",0.88 (active)
same,normalized growth,"S. cerevisiae deletion strains, locus YKL190W, strain CNB1, hits give low values",0.907 (active)
same,normalized growth,"S. cerevisiae deletion strains, locus YLR039C, strain RIC1, hits give low values",0.6 (active)
same,normalized growth,"S. cerevisiae deletion strains, locus YLR058C, strain SHM2 (second series), hits give low values",0.964
same,normalized growth,"S. cerevisiae deletion strains, locus YLR085C, strain ARP6, hits give low values",0.571 (active)
same,normalized growth,"S. cerevisiae deletion strains, locus YLR262C, strain YPT6, hits give low values",0.727 (active)
same,normalized growth,"S. cerevisiae deletion strains, locus YML094W, strain GIM5, hits give low values",0.818 (active)
same,normalized growth,"S. cerevisiae deletion strains, locus YMR219W, strain ESC1, hits give low values",0.964
same,normalized growth,"S. cerevisiae deletion strains, locus YMR263W, strain SAP30, hits give low values",0.945
same,normalized growth,"S. cerevisiae deletion strains, locus YNL153C, strain GIM3, hits give low values",0.972
same,normalized growth,"S. cerevisiae deletion strains, locus YNL298W, strain CLA4 (second series), hits give low values",0.82 (active)
same,normalized growth,"S. cerevisiae deletion strains, locus YNL322C, strain KRE1, hits give low values",0.977
same,normalized growth,"S. cerevisiae deletion strains, locus YNR030W, strain Alg12, hits give low values",0.811 (active)
same,normalized growth,"S. cerevisiae deletion strains, locus YOL006C, strain TOP1, hits give low values",0.638 (active)
same,normalized growth,"S. cerevisiae deletion strains, locus YPL055C, strain LGE1, hits give low values",0.715 (active)
same,normalized growth,"S. cerevisiae deletion strains, locus YPL241C, strain CIN2, hits give low values",0.82 (active)
same,normalized growth,"S. cerevisiae deletion strains, locus YPR135W, strain CTF4, hits give low values",0.795
same,normalized growth,"S. cerevisiae strains, strain wild type, hits give low values",0.915

# Source: PubChem BioAssay AID1159580 (chemical genetic matrix, 2015)
